# The list shows a part of the results. The true hit rate is not given.
# Molecular target: furin, P09958
# Assay: furin cleavage Z-score vs untreated control; higher = more cleavage, active = 3.5 or more, inactive = 1 or less, 8 variable residues between constant flanks
# Procedure, shortened: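 Peptides 8 residues long, fused to a cDNA oligonucleotide, were fixed to magnetic beads by the N-terminus and exposed to purified furin. The 0.01 ml reactions contained 50 mM HEPES pH 7.5 with CaCl2 and NaCl at 1:10 enzyme:substrate and ran 7.5, 15 or 30 min. For the cleavage Z-score, log counts of sequenced released DNA were compared with furin-free reactions, lowess-adjusted and scaled by median absolute deviation.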
# Sequence of furin, P09958 (P09958 whole entry): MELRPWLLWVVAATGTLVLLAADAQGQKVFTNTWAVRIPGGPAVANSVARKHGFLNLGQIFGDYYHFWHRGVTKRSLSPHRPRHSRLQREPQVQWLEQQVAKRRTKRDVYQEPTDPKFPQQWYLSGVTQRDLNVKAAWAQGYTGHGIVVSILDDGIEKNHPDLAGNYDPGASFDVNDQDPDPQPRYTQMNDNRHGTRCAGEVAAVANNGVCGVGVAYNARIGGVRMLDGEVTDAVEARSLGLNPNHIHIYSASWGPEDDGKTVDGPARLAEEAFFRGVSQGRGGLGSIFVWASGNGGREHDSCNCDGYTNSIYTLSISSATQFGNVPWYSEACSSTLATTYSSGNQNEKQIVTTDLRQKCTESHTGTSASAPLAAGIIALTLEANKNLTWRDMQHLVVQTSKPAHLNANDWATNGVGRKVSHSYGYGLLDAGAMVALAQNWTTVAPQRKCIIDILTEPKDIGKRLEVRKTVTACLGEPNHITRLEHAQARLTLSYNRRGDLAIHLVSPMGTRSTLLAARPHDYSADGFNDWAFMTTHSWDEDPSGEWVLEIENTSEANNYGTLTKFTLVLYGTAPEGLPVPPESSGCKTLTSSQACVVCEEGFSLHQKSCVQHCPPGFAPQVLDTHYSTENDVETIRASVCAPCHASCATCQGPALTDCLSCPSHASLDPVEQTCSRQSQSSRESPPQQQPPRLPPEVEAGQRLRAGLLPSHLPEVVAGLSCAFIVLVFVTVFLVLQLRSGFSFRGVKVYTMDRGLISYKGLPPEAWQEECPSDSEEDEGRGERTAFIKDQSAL
Sequence,furin cleavage Z-score (7.5 min),furin cleavage Z-score (15 min),furin cleavage Z-score (30 min)
CAIKKRSLRSAGNASASA [FS-1345],6.68 (active),5.55 (active),5.16 (active)
CASTPCSAHSAGNASASA [HC2577],-0.571 (inactive),0.484 (inactive),1.4
CASTVRSLRSAGNASASA [FS-566],2.72,4.24 (active),4.81 (active)
CARRRKSASDAGNASASA [FS-2074],-0.354 (inactive),-0.175 (inactive),0.845 (inactive)
CAEVPCHRPIAGNASASA [HC2404],0.502 (inactive),-0.467 (inactive),1.19
CAVVCCSQSYAGNASASA [HC2062],1.31,2.95,0.942 (inactive)
CALSHRSKRSAGNASASA [FS-1031],12.7 (active),12.6 (active),11.4 (active)
CARTHRSKRSAGNASASA [FS-957],11.6 (active),11.5 (active),8.26 (active)
CARRRRDLQAAGNASASA [FS-2075],8.41 (active),10.5 (active),8.73 (active)
CARRRRDTHFAGNASASA [FS-2785],8.52 (active),11.4 (active),10.2 (active)
CARHRRILQAAGNASASA [FS-2025],-0.809 (inactive),0.0867 (inactive),-0.324 (inactive)
CARRRKDDYAAGNASASA [FS-2073],0.651 (inactive),0.661 (inactive),-1.05 (inactive)
CARRRRRPGGAGNASASA [FS-3065],-0.191 (inactive),-1.18 (inactive),-0.53 (inactive)
CARRRRDHHMAGNASASA [FS-1838],7.82 (active),8.82 (active),7.36 (active)
CARRRRDLGGAGNASASA [FS-1866],3.6 (active),2.23,1.75
CARRRGDSRGAGNASASA [HC732],-0.828 (inactive),-0.656 (inactive),-0.847 (inactive)

# Reference: the supplement of paper PMC3545927
